PubChem BioAssay (NCI)
Compounds without any hit were thinned out: in the full panel of roughly 79,000, 15% have a hit. The source made the active and inactive calls. No stated cut-off is given here; in the data, active means growth inhibition above about 70%; inactive means the rest.

Assays:
[1] = NCI Yeast Anticancer Drug Screen. Data for the rad52 strain (AID 147);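 further: 0% = growth of vehicle-treated control cultures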; conditions: S. cerevisiae rad52 mutant growth inhibition, active compounds read high
Outline: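 Inhibition of yeast growth, referenced to vehicle controls, was the measured output for a strain with defective DNA damage repair.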

[2] = NCI Yeast Anticancer Drug Screen. Data for the wt1 strain (AID 149);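 further: 0% = growth of vehicle-treated wt1 cultures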; conditions: S. cerevisiae wt1 strain (SPY 50644) growth inhibition, active compounds read high
Outline: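 wt1 yeast, compound-treated; % growth inhibition vs vehicle control.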

[3] = NCI Yeast Anticancer Drug Screen. Data for the rad50EPP+ strain (AID 151);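 further: 0% = growth of vehicle-treated control cultures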; conditions: S. cerevisiae rad50 mutant strain, active compounds read high
Outline: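 Genetically defined yeast (rad50EPP+, DNA damage repair alteration) is grown with compound, and inhibition of growth is expressed relative to vehicle-treated controls.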

[4] = NCI Yeast Anticancer Drug Screen. Data for the mgt1 strain (AID 153); conditions: S. cerevisiae mgt1 mutant growth inhibition, active compounds read high
Outline: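 In the mgt1 strain, test compounds were added and growth inhibition was determined relative to vehicle-treated controls.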

[5] = NCI Yeast Anticancer Drug Screen. Data for the rad50 strain (AID 155);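 further: 0% = growth of vehicle-only cultures of the same strain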; conditions: S. cerevisiae rad50 strain growth inhibition, active compounds read high
Outline: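 Genetically altered yeast (DNA repair pathway); compound treatment; growth inhibition vs vehicle ctrl.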

[6] = NCI Yeast Anticancer Drug Screen. Data for the mec2-1 strain (AID 157); conditions: S. cerevisiae mec2-1 strain, active compounds read high
Outline: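 Each compound was tested on mec2-1 yeast, a strain altered in DNA damage repair or cell cycle control. Growth inhibition is reported relative to vehicle.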

[7] = NCI Yeast Anticancer Drug Screen. Data for the rad14 strain (AID 159);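 further: 0% = growth of vehicle-treated control cultures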; conditions: S. cerevisiae rad14 strain growth inhibition, active compounds read high
Outline: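 Test compounds were applied to a repair-deficient yeast strain. Its growth was then compared with that of cultures given vehicle alone, and inhibition was expressed relative to those controls.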

[8] = NCI Yeast Anticancer Drug Screen. Data for the sgs1 mgt1 strain (AID 161);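 further: 0% = growth of cultures given vehicle only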; conditions: S. cerevisiae sgs1 mgt1 strain, active compounds read high
Outline: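 Read-out: growth inhibition vs vehicle controls. Cells: mutant yeast strain deficient in DNA damage repair.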

[9] = NCI Yeast Anticancer Drug Screen. Data for the cln2 rad14 strain (AID 165);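 further: 0% = growth equal to vehicle treated cultures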; conditions: S. cerevisiae cln2 rad14 strain, active compounds read high
Outline: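 Test compounds were added to cln2 rad14 yeast cultures; inhibition of growth was then determined by comparison with vehicle treatment.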

[10] = NCI Yeast Anticancer Drug Screen. Data for the bub3 strain (AID 167); conditions: S. cerevisiae bub3 mutant strain, active compounds read high
Outline: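 Yeast carrying a defined mutation is treated with each compound, and growth is compared with that of vehicle-exposed cells to give inhibition.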

[11] = NCI Yeast Anticancer Drug Screen. Data for the wt2 strain (AID 169);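 further: 0% = growth of vehicle-treated yeast cultures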; conditions: S. cerevisiae wt2 strain growth inhibition, active compounds read high
Outline: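 The panel's yeast strains carry defined changes in DNA repair or cell cycle genes. Each strain is grown with compound, and growth loss is scored relative to vehicle.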

[12] = NCI Yeast Anticancer Drug Screen. Data for the mlh1 strain (AID 171);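 further: 0% = growth of vehicle-treated control cultures of the same strain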; conditions: S. cerevisiae mlh1 strain growth inhibition, active compounds read high
Outline: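 Inhibition values reflect reduced yeast growth in the presence of compound, referenced to vehicle controls, using a strain chosen for its alteration in DNA repair or cell cycle control.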

[13] = NCI Yeast Anticancer Drug Screen. Data for the sgs1 strain (AID 173);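 further: 0% = growth of vehicle-only control cultures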; conditions: S. cerevisiae sgs1 mutant, active compounds read high
Outline: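 Vehicle-treated cultures served as reference for growth inhibition of a yeast strain altered in DNA damage repair or cell cycle control after compound exposure.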

[14] = NCI Yeast Anticancer Drug Screen. Data for the mlh1 rad18 strain (AID 175); conditions: S. cerevisiae mlh1 rad18 strain growth inhibition, active compounds read high
Outline: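 Inhibition values reflect reduced growth of mutant yeast versus vehicle-treated controls following compound exposure; the mutations affect DNA damage repair.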

[15] = NCI Yeast Anticancer Drug Screen. Data for the rad18 strain (AID 177); conditions: S. cerevisiae rad18 mutant growth inhibition, active compounds read high
Outline: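 Steps: expose repair-mutant yeast to compound; measure growth; express as inhibition relative to vehicle control.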

[16] = NCI Yeast Anticancer Drug Screen. Data for the CLN2oe strain (AID 163);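 further: 0% = growth of vehicle-only control cultures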; conditions: S. cerevisiae CLN2oe strain, active compounds read high
Outline: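 First, the altered yeast strain was treated with each compound; second, its growth was measured; finally, inhibition was derived by comparison with vehicle controls.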

[17] = at 5.0 µM (retest, dose inferred, filed as 0.5)
[18] = at 50.0 µM (retest, dose inferred, filed as 5.0)

Measured: growth inhibition

NC(N)=N/N=C/c1cc(Cl)cc(Cl)c1O
active: [1]; at 100.0 µM 98% | [2]; at 100.0 µM 95% | [3]; at 100.0 µM 74% | [4]; at 33.0 µM 88% | [4]; at 100.0 µM 99% | [5]; [18] 95% | [5]; at 50.0 µM 79.7% | [5]; at 100.0 µM 97% | [6]; [17] 73% | [6]; [18] 96% | [6]; at 100.0 µM 98% | [7]; at 33.0 µM 72% | [7]; at 100.0 µM 98% | [8]; [18] 98% | [9]; [18] 93% | [10]; [18] 96% | [10]; at 100.0 µM 97% | [11]; at 100.0 µM 97% | [12]; at 100.0 µM 98% | [13]; at 100.0 µM 98% | [14]; [18] 97% | [15]; at 100.0 µM 95%
inactive: [1]; at 1.2 µM 5% | [1]; at 3.7 µM 4% | [1]; at 11.0 µM 21% | [1]; at 33.0 µM 51% | [2]; at 1.2 µM -14% | [2]; at 3.7 µM -19% | [2]; at 11.0 µM -29% | [2]; at 33.0 µM 1% | [3]; at 1.2 µM 19% | [3]; at 3.7 µM 49% | [3]; at 11.0 µM 50% | [3]; at 33.0 µM 60% | [4]; at 1.2 µM 18% | [4]; at 3.7 µM 17% | [4]; at 11.0 µM 33% | [5]; at 1.2 µM -15% | [5]; at 3.7 µM -7% | [5]; [17] 63% | [5]; at 11.0 µM 4% | [5]; at 33.0 µM 46% | [6]; at 1.2 µM -29% | [6]; at 3.7 µM -18% | [6]; at 11.0 µM -21% | [6]; at 33.0 µM 23% | [6]; at 50.0 µM 61.9% | [7]; at 1.2 µM -8% | [7]; at 3.7 µM 1% | [7]; at 11.0 µM 12% | [8]; [17] 4% | [9]; [17] 54% | [10]; at 1.2 µM -7% | [10]; at 3.7 µM -6% | [10]; [17] 46% | [10]; at 11.0 µM 4% | [10]; at 33.0 µM 49% | [11]; at 1.2 µM -49% | [11]; at 3.7 µM -40% | [11]; at 11.0 µM -30% | [11]; at 33.0 µM 30% | [12]; at 1.2 µM 12% | [12]; at 3.7 µM 9% | [12]; at 11.0 µM 21% | [12]; at 33.0 µM 68% | [13]; at 1.2 µM -12% | [13]; at 3.7 µM -14% | [13]; at 11.0 µM -1% | [13]; at 33.0 µM 37% | [14]; [17] 55% | [14]; at 50.0 µM 58.2% | [15]; at 1.2 µM -8% | [15]; at 3.7 µM -11% | [15]; at 11.0 µM -6% | [15]; at 33.0 µM 49%

CC(=O)[C@]1(O)Cc2c(O)c3c(c(O)c2[C@@H](OC2CC(N)C(O)C(C)O2)C1)C(=O)c1c(OCc2ccccc2)cccc1C3=O (some centres undefined)
inactive: [1]; at 1.2 µM 21% | [1]; at 3.7 µM 40% | [1]; at 11.0 µM 59% | [2]; at 1.2 µM -9% | [2]; at 3.7 µM -4% | [2]; at 11.0 µM 5% | [2]; at 33.0 µM -4% | [2]; at 100.0 µM 7% | [3]; at 1.2 µM 18% | [3]; at 3.7 µM 21% | [3]; at 11.0 µM 28% | [3]; at 33.0 µM 46% | [3]; at 100.0 µM 65% | [4]; at 1.2 µM -2% | [4]; at 3.7 µM 8% | [4]; at 11.0 µM 5% | [4]; at 33.0 µM 14% | [4]; at 100.0 µM 43% | [5]; at 1.2 µM 14% | [5]; at 3.7 µM 24% | [5]; [17] 9% | [5]; at 11.0 µM 44% | [6]; at 1.2 µM 4% | [6]; at 3.7 µM -10% | [6]; [17] -9% | [6]; at 11.0 µM -1% | [6]; at 33.0 µM 2% | [6]; [18] 24% | [6]; at 50.0 µM 12.4% | [6]; at 100.0 µM 28% | [8]; [17] 11% | [8]; [18] 46% | [8]; at 50.0 µM 9.95% | [16]; at 1.2 µM 5% | [16]; at 3.7 µM 16% | [16]; at 11.0 µM 27% | [16]; at 33.0 µM 30% | [16]; at 100.0 µM 31% | [10]; at 1.2 µM -2% | [10]; at 3.7 µM 1% | [10]; [17] 10% | [10]; at 11.0 µM 5% | [10]; at 33.0 µM 18% | [10]; [18] 36% | [10]; at 50.0 µM 17.4% | [10]; at 100.0 µM 33% | [11]; at 1.2 µM -69% | [11]; at 3.7 µM -65% | [11]; at 11.0 µM -53% | [11]; at 33.0 µM -16% | [12]; at 1.2 µM -2% | [12]; at 3.7 µM -1% | [12]; at 11.0 µM 6% | [12]; at 33.0 µM 23% | [12]; at 100.0 µM 61% | [13]; at 1.2 µM 8% | [13]; at 3.7 µM 4% | [13]; at 11.0 µM 22% | [13]; at 33.0 µM 19% | [13]; at 100.0 µM 53% | [14]; [17] -4% | [14]; [18] 46% | [15]; at 1.2 µM 2% | [15]; at 3.7 µM 7% | [15]; at 11.0 µM 9% | [15]; at 33.0 µM 20% | [15]; at 100.0 µM 55%
active: [1]; at 33.0 µM 79% | [1]; at 100.0 µM 94% | [5]; at 33.0 µM 71% | [5]; [18] 83% | [5]; at 50.0 µM 72.8% | [5]; at 100.0 µM 92% | [11]; at 100.0 µM 92%
